Results: PubChem BioAssay AID588499 (NMMLSC, 2011)
The whole screen tested about 360,000 compounds, of which about 610 (0.17%) were called active. Inconclusive results (about 2%) are left out. For the sample, actives were picked, then their nearest neighbours and some compounds at random. Values without a mark were called inactive. Rule as the data show it: active = inhibition above about 30%; inconclusive = no clear call, values can overlap the other calls; inactive = below that.

These molecules were tested on Botulinum neurotoxin type A light chain protease (Clostridium botulinum A str. ATCC 3502) (assay: blockers of BoNT/A LC substrate cleavage – biochemical, flow cytometry, MLPCN library, primary screen (AID 588499; also: plate controls were buffer without enzyme for full effect and enzyme alone for no effect)). Settings: multiplex microsphere protease substrate cleavage, at 10 µM, hits give high values.

Row | SMILES | inhibition
1 | CCN(CC)C(=O)Oc1ccc(Br)cc1C(=O)Nc1ccc(F)c(Cl)c1 | -0.8%
2 | Cc1ccc(Cc2c(-c3ccco3)nc3ccc(Cl)cn23)cc1 | 4.3%
3 | COC(=O)c1ccc(CNC(=O)c2ccc(S(=O)(=O)N3CCCCCC3)cc2)cc1 | 0.1%
4 | CCN(C(=O)Cc1c(C(=O)O)n(CC)c2ccccc12)c1ccccc1C | -3.2%
5 | CCCN(C(=O)CSc1nnnn1C)c1c(N)n(Cc2ccccc2)c(=O)[nH]c1=O | -0.4%
6 | Cc1ccc(S(=O)(=O)N2CC[C@H]3[C@@H](C2)C(=O)C[C@@H](c2ccccc2)N3S(=O)(=O)c2ccc(C)cc2)cc1 | -0.4%
7 | COC(=O)c1ccc2nc(-c3ccc(OC)c(OC)c3)c(Cc3ccccc3)n2c1 | 3%
8 | Cc1cc2ccccc2n1CCNC(=O)COc1ccc2ccccc2c1 | 61.4% (active)
9 | COc1cc2ccc(C(C)=O)c(O)c2cc1OC | 0%
10 | CNC(=O)Nc1cc(C(C)(C)C)no1 | 0%
11 | COc1ccc(NC(=O)c2sc(=O)n(Cc3ccc(S(=O)(=O)N(C)C)cc3)c2C)cc1 | -0.2%
12 | Cc1ccc(C)c2[nH]c(=O)c(CCNC(=O)c3cccs3)cc12 | -0.5%
13 | C[C@H]1COc2cc(N3CCSCC3)ccc2S(=O)(=O)N1 | 1.1%
14 | CC(=O)Nc1ccc(-c2ccnc3c2CC(C(=O)NC(C)C)O3)cc1 (configuration not stated) | 0.1%
15 | CCOc1ccc(-n2c(SCC(=O)OC)nc3sc4c(c3c2=O)CCN(C)C4)cc1 | 26.5%
16 | COC(=O)c1ccc2nc(-c3ccc(C)cc3)c(Cc3ccc(OC)cc3C)n2c1 | 0.7%
17 | Cn1nc(N)c2ncc(C(Cl)(Cl)Cl)nc21 | 0%
18 | O=c1c2[nH]c3ccc(Cl)cc3c2ncn1Cc1ccccn1 | 1%
19 | COC(=O)C[n+]1cccc2ccccc21 | 28.6%
20 | COc1cc(-c2nnc(Cn3cc(C(F)(F)F)ccc3=O)o2)cc(OC)c1OC | 0.9%
21 | O=C(Nc1ccc(-n2ccnc2P(=O)(O)c2ccccc2)cc1)c1ccccc1Br | 1.4%
22 | COC(=O)c1cn(C)c2ccc(S(=O)(=O)N3CC(C)CC(C)C3)cc2c1=O (configuration not stated) | -1.1%
23 | COc1ccc(C2CC(c3cccs3)=NN2C(=O)CSc2nncs2)cc1OC (configuration not stated) | 0.2%

Row | SMILES | inhibition
24 | O=C(C[n+]1cc(Br)cc2ccccc21)c1ccc(F)cc1 | 120% (active)
25 | Nc1nc2c(ncn2[C@@H]2O[C@H](CNCc3ccc(OCCCN4CCOCC4)cc3)[C@@H](O)[C@H]2O)c(=O)[nH]1 | -0.1%
26 | CN1C(=O)/C(=C\c2ccc(-c3ccccc3)o2)SC1=S | 66.9% (active)
27 | Cc1cc2cc(CNC(=O)c3cccs3)ccc2[nH]1 | 75.4% (active)
28 | CCC(C)C(N=C1NS(=O)(=O)c2ccccc21)C(=O)N1CCC(C)CC1 (configuration not stated) | -2.7%
29 | COc1ccc(COC[C@H](CC(C)C)N2CCN(C(=O)c3cccc(C(F)(F)F)c3)CCC2=O)cc1 | 0.7%
30 | O=C(O)c1ccc2c(=O)n3c(nc2c1)/C(=C/c1ccc(OC(F)F)cc1OC(F)F)CC3 | -1.9%
31 | O=C1OCC2=C1C(c1ccccc1)CC(=O)N2c1cccc(F)c1 (configuration not stated) | -1.3%
32 | Cc1ccc(N(C(=O)c2ccc(CN3CCOCC3)o2)C(C(=O)NCCC(C)C)c2cccs2)c(C)c1 (configuration not stated) | -1%
33 | C#CCNC(=O)C[C@@H]1C[C@@]2(C(=O)OCC)CCCC=C2N(Cc2ccco2)C1=O | -1.2%
34 | COc1ccc(NC(=O)c2cn(CCC#N)nc2-c2ccc([N+](=O)[O-])cc2)cc1 | -1.1%
35 | CCOc1ccccc1NC(=O)C1CCCN(C(=O)Nc2ccccc2)C1 (configuration not stated) | 0%
36 | CN(CC(=O)Nc1ccc(F)cc1)CC(=O)N1CCCCC1 | 0.4%
37 | Cc1cccc(NC(=S)NCc2ccc3[nH]c4c(c3c2)CCCC4)c1 | 0.2%
38 | CCOCCCNC(=O)c1cn(CC(C)C)c(=O)c2c1c1ccccc1n2C | 2.4%
39 | COC(=O)[C@]12CCCCC=C1N(Cc1ccco1)C(=O)[C@H](CC(=O)NCC1CCCCC1)C2 | -1.1%
40 | NC(=O)c1ccc(N2CCCC2)nc1 | 0.8%
41 | COCCNC(=O)COc1ccc(N(C)S(=O)(=O)c2ccc3ccccc3c2)cc1 | -1.4%
42 | N#Cc1ccc(N2Cc3ccccc3/C2=N/C(=O)Nc2ccc(Cl)cc2)cc1 | -0.1%
43 | COc1cc(OC)c(-n2cc(-c3ccc(Cl)cc3)[nH]c2=O)cc1Cl | 0.1%
44 | COc1cc(C(=O)NCc2ccc3c(c2)cc(C)n3C)cc(OC)c1OC | 74.1% (active)
45 | Cc1ccc(C(=O)NCC(=O)OCC(=O)Nc2cccc(S(=O)(=O)N3CCCC3)c2)cc1C | -0.4%
46 | O=C(NCc1ccc(Cl)cc1)C(=O)NCC1CCCN1S(=O)(=O)c1cccs1 (configuration not stated) | -1.5%

Row | SMILES | inhibition
47 | COc1ccc(C(=O)Nc2nc(-c3ccc(OC)cc3)c(-c3ccc([N+](=O)[O-])cc3)s2)cc1 | 40.2% (active)
48 | Cc1ccc(CNC(=O)C(=O)c2cn(CC(=O)N3CCCC3)c3ccccc23)cc1 | 0%
49 | CC1CCCCC1NC(=O)NC(=O)COC(=O)C1=NN(c2ccccc2)C(=O)CC1 (configuration not stated) | -0.8%
50 | CC1(C(=O)NS(=O)(=O)C2CC2)CCCN(C(=O)CSc2ccccc2)C1 (configuration not stated) | 0.5%
51 | CN1CCN(C(=O)c2ccc(NC(=O)c3ccc(Br)o3)cc2)CC1 | 0.8%
52 | CCN(CC)C(=O)CSC1c2ccccc2C(=O)N1c1ccccc1 (configuration not stated) | -1.6%
53 | CCc1ccc(CCC(=O)Nc2ccc(S(N)(=O)=O)cc2)o1 | 0.3%
54 | c1csc(-c2nnc(COc3ccc4c(c3)OCO4)o2)c1 | -0.4%
55 | O=C(CNC(=O)c1ccccc1F)c1ccc(Br)cc1 | 0.8%
56 | CC(=O)Nc1ccc(NC(=O)C(C)n2c3ccccc3c3nc(=O)cc(C)n32)cc1 (configuration not stated) | -0.3%
57 | Fc1cccc(Cc2c(-c3cccc(Cl)c3)nc3ccc(Br)cn23)c1 | 9.7%
58 | COc1ccc(NC(=O)COc2ccc(C(=O)c3ccc(F)cc3)cc2)cc1S(N)(=O)=O | -1%
59 | CCCCOCCCNC(=O)C[C@@H]1C[C@@]2(C(=O)OC)CCCCC=C2N(CCC2=CCCCC2)C1=O | -0.3%
60 | CC1CCc2c(sc3nc4n(c(=O)c23)CCS4)C1 (configuration not stated) | 52.4% (active)
61 | Cc1cc(C)c2c(c1)cc(C)c1nnc(SCC(=O)Nc3cc(C)on3)n12 | -0.7%
62 | CCOC(=O)c1cc2c(=O)n3ccccc3nc2n(CC(C)C)c1=NC(=O)c1c(-c2c(F)cccc2Cl)noc1C | 60.3% (active)
63 | CCc1cccc(CC)c1NC(=S)NCc1ccc2[nH]c(C)cc2c1 | 34.3% (active)
64 | CC1(C)c2[nH]c3ccccc3c2C[C@H]2C(=O)N(N)CC(=O)N21 | -1.4%
65 | CC(C(=O)Nc1ccc(O)c(C(=O)O)c1)N1C(=O)/C(=C/c2cccs2)SC1=S (configuration not stated) | 2%
66 | CC(C)C1N=C2c3ccccc3N=C(SCC(=O)c3ccc(O)c(O)c3)N2C1=O (configuration not stated) | 0.1%
67 | CCCn1nnc2sc3c(c2c1=O)CCC(C)C3 (configuration not stated) | 0.3%
68 | Cc1ccc2nc(-c3ccccc3)c(CC3CCCCC3)n2c1 | 1.4%
69 | Cc1cc(C(=O)COc2ccccc2[N+](=O)[O-])c(C)n1-c1cccc(S(=O)(=O)N2CCOCC2)c1 | -2%

Row | SMILES | inhibition
70 | Cc1ccc(SCC2=NNC(=O)C2)cc1 | 0.6%
71 | Cc1cc(N2CCCC2)ccc1NC(=O)COc1ccc(Cl)cc1 | -8.3%
72 | COc1cc(C(=O)NCc2cc3cc(Cl)ccc3n2C)cc(OC)c1OC | 0.3%
73 | C[C@@H]1CN([C@@H](C)CO)C(=O)CCCn2nncc2CO[C@@H]1CN(C)S(=O)(=O)c1ccc(-c2ccccc2)cc1 | -0.4%
74 | CC1(C(=O)NS(=O)(=O)c2ccc(Cl)cc2)CCN1C(=O)CC1CCCC1 (configuration not stated) | -0.4%
75 | CC(C)(C)c1ccc(S(=O)(=O)NC(=O)C2(C)CCN2C(=O)CC2CC2)cc1 (configuration not stated) | -0.9%
76 | O=C(CSc1nncn1-c1cccnc1)N1CCOCC1 | -0.7%
77 | CCc1nnc(NC(=O)CSc2nc3ccccc3c(=O)n2CCCOC)s1 | 0.5%
78 | CN=c1scc(-c2cc(OC)ccc2OC)n1/N=C/c1c(C)[nH]c2ccccc12 | 7.7%
79 | CSCC[C@H](NC(=O)NCCc1ccc(F)cc1)C(=O)O | 0%
80 | O=C1/C(=C/c2ccc(F)cc2)SC(=S)N1NS(=O)(=O)c1ccccc1 | 1.8%
81 | CCCSc1nc2sc3c(c2c(=O)n1-c1ccc(OC)cc1)CCN(C)C3 | 49.9% (active)
82 | COCCNC(=S)N/N=C/c1c(C)[nH]c2ccccc12 | 42.9% (active)
83 | Nc1nnc(SCC(=O)OCc2ccc(Cl)c(Cl)c2)s1 | -0.2%
84 | CCCc1ccc(C(O)c2ncc(-c3cccc(OC)c3)[nH]2)cc1 (configuration not stated) | 0.3%
85 | Oc1c(Cl)cc(Cl)c(Cl)c1Cc1c(O)c(Cl)cc(Cl)c1Cl | -1%
86 | CCc1[nH]nc(C(=O)N2CCCC(CO)(Cc3ccc(F)cc3F)C2)c1C (configuration not stated) | 0.2%
87 | CN1C=CC=C/C1=C1\SC(=S)N(Cc2ccccc2)C1=O | -1.8%
88 | Cc1onc(-c2ccccc2Cl)c1C(=O)NCCn1ccc2ccccc21 | 81.2% (active)
89 | COc1ccc(C2CC(c3cccs3)=NN2c2nc(C)c(C(C)=O)s2)cc1OC (configuration not stated) | 63.7% (active)
90 | CCOc1ccc(NC(=S)N2CCCCCC2)cc1 | 0%
91 | CSCC[C@H](NC(=O)NCc1cccs1)C(=O)O | -0.9%
92 | COc1ccc(CCNC(=O)C2CC3Cn4c(nc5cc(C)c(C)cc54)C3N2C)cc1 (configuration not stated) | -0.2%
